# Inconclusive results are not listed. A call without a number means that no potency is given here. The source made the active and inactive calls. Unless noted, the call rests on the fitted dose curve; in most records, active means well fitted curve in the direction sought with a large enough effect; inconclusive means small, poorly fitted or top-dose-only effect, or another doubt; inactive means no such curve, though single readings can be large; an effect the other way counts as inactive or inconclusive.
# Legend:
# [1] = Primary qHTS for small molecule stabilizers of the endoplasmic reticulum resident proteome: Secreted ER Calcium Modulated Protein (SERCaMP) assay (AID 1508630)
# Procedure, shortened: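 The SH-SY5Y reporter protocol was run at 3 concentrations up to 38.3 uM (primary) or 11 concentrations (follow-up): 16 h compound, 100 nM thapsigargin for 4 h, then extracellular luciferase luminescence.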
# [2] = biological target: Lysosomal acid glucosylceramidase (Homo sapiens) (UniProt P04062); assay: Glucocerebrosidase-p2 (AID 348; in the data active means potency below about 10 µM; further: potency means the concentration at half of the fitted maximal effect); conditions: purified GBA, blue fluorogenic substrate, 40 min
# Procedure, shortened: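 Normal human glucocerebrosidase (0.2 nM) with blue fluorogenic substrate (80 uM final) in citrate/phosphate pH 5.9 with 10mM sodium taurocholate, 0.01% tween-20; 40 min RT, NaOH/glycine stop; fluorescence Ex 365/Em 440; AC50 from a titration from 0.6 nM upwards.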
# [3] = AP1 Signaling Pathway (AID 357; active means well fitted curve in either direction with a large enough effect, not every such curve was filed as active;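 further: ME-180 reporter cells stimulated with EGF at its EC50 level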); conditions: ME-180 AP-1-bla reporter, EGF-induced, beta-lactamase ratio, 5 h; at 7.69 µM (top of the series) unless noted
# Procedure, shortened: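 Titration-series screen for positive or negative modulators of EC50 EGF-induced signaling in ME-180 cells carrying an AP-1-driven beta-lactamase reporter. After 5 hours at 37 degrees Celsius, CCF4 460nm/530nm emission ratio gave %Activity; AC50 values derived.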
# [4] = biological target: Cytochrome P450 1A2 (Homo sapiens) (UniProt P05177); assay: p450-cyp1a2 (AID 410; calls by dose curve; further: potency means the concentration at half of the fitted maximal effect)
# Procedure, shortened: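 20nM CYP1A2, 100uM Luciferin-ME (=Km), 100mM KPO4; cpd 10 min RT; +NADPH regen, 60 min RT; stop/detect 20 min; luminescence. Normalized to furafylline 57 uM = full inhibition.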
# [5] = NFAT Signaling Pathway (AID 444; active means well fitted curve in either direction with a large enough effect, not every such curve was filed as active;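 further: carbachol stimulus at about its EC50 of 1 µM final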); conditions: Jurkat NFAT-bla M1, carbachol, beta-lactamase ratio, 5 h; at 7.69 µM (top of the series) unless noted
# Procedure, shortened: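 Read-out: CCF4 FRET ratio (460 nm/530 nm) after 1 h RT dye loading, used for %activity and AC50 from titration series. Cells: Jurkat NFAT-β-lactamase/M1 line, treated with compound plus 1 uM carbachol for 5 h, 37 °C.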
# [6] = Stat Signaling Pathway (AID 446; active means well fitted curve in either direction with a large enough effect, not every such curve was filed as active;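 further: ME-180 cervical cancer cells given 40 pM IL-6 alongside compound; SIE-controlled beta-lactamase reporter measured as 460/530 nm FRET emission ratio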); conditions: ME-180 (cervical carcinoma) SIE beta-lactamase reporter, IL-6 stimulated, 5 h; at 7.69 µM (top of the series) unless noted
# Procedure, shortened: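 Compound effects on IL-6-induced STAT reporter activity were measured in ME-180 cells. After overnight culture, cells were co-treated with 40 pM IL-6 for 5 hrs before beta-lactamase substrate loading at room temperature.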
# [7] = biological target: Glucocorticoid receptor (Homo sapiens) (UniProt P04150); assay: GR-EFC Redistribution (AID 451; calls by dose curve; further: potency means the concentration at half of the fitted maximal effect); conditions: CHO-K1 GR-EFC translocation, beta-gal luminescence, 2 h
# Procedure, shortened: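 Translocation of GR-ED fusion to nuclear EA restores b-gal, read by luminescence after 1 h room-temperature detection. Engineered CHO-K1 biosensor cells, 1,000/well, exposed 2 h at 37 C to titrations up to 46 uM final.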
# [8] = biological target: Mitogen-activated protein kinase 10 (Mus musculus) (UniProt Q61831); assay: JNK3 AlphaScreen Assay (AID 530; active means well fitted curve in either direction with a large enough effect, not every such curve was filed as active;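 further: kinase came from lysate of stimulated human HepG2 cells; signal reports phosphorylation of biotinylated GST-cJun 1-79 at Ser73 with 10 µM ATP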)
# Procedure, shortened: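 Kinase buffer: 20 mM Tris-HCl pH 7.6, 10 mM MgCl2, 1 mM DTT, 0.1 mM Na3VO4, 0.01% Tween-20; ATP 10 uM. Substrate biotin-GST-cJun(1-79), enzyme from activated HepG2 lysates. Detection by Ser73 phospho-antibody AlphaScreen.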
# [9] = biological target: 3',5'-cyclic-AMP phosphodiesterase 4B (Homo sapiens) (UniProt Q07343); assay: qHTS Assay for Inhibitors of PDE-IV (AID 607; active means well fitted activation curve with a large enough effect in the main read-out, with a control signal flat, not every such curve was filed as active)
# Procedure, shortened: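 ACTOne HEK293 cells carry a modified cAMP-gated CNG channel and express endogenous PDE4; plated 1000 cells/well, compounds up to 22.9 uM final. Membrane-potential dye fluorescence (ex 535/em 590) was read; parental cells received 10 uM forskolin + 100 uM RO 20-1724.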
# [10] = qHTS Assay for Lipid Storage Modulators (AID 1519; calls by dose curve); conditions: Drosophila S3 cells, BODIPY lipid droplet/cell ratio, laser cytometry, cells loaded with oleic acid; for activity change, negative = inhibition: at 57.5 µM (top of the series)
# Procedure, shortened: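 Cells seeded at 5,000 per well were treated with compounds over a concentration series and loaded with oleic acid (400 uM, as added). Lipid droplet fluorescence (488 nm excitation, 500-530 nm channel) was read by laser-scanning cytometry and normalized to 20 uM Triacsin C.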
# [11] = biological target: Rap guanine nucleotide exchange factor 3 (Homo sapiens) (UniProt O95398); assay: Confirmatory qHTS for agonist of cAMP-regulated guanine nucleotide exchange factor 3 (EPAC1) (AID 1645881);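 further: EPAC1 catalysed release of BODIPY-GDP from Rap1B seen as fluorescence loss; nearly all actives have a fitted effect of over 75% in size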
# [12] = biological target: Rap guanine nucleotide exchange factor 4 (Homo sapiens) (UniProt Q8WZA2); assay: Confirmatory qHTS for agonist of cAMP-regulated guanine nucleotide exchange factor 4 (EPAC2) (AID 1645884);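 further: nucleotide exchange releases bodipy-GDP from Rap1 and this lowers its fluorescence; nearly all actives have a fitted effect of over 65% in size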
# [13] = biological target: Rap guanine nucleotide exchange factor 4 (Homo sapiens) (UniProt Q8WZA2); assay: Confirmatory qHTS for antagonist of cAMP-regulated guanine nucleotide exchange factor 4 (EPAC2) (AID 1645885); further: nearly all actives have a fitted effect of over 25% in size; further: potency means the concentration at half of the fitted maximal effect
# [14] = biological target: Glucocorticoid receptor (Homo sapiens) (UniProt P04150); assay: GR-GFP Redistribution (AID 450;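 active means compounds whose dose series gives a full or clear partial fitted curve of increased nuclear translocation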; further: potency means the concentration at half of the fitted maximal effect); conditions: U2OS GR-GFP nuclear translocation, laser cytometry, 2 h
# [15] = biological target: Cytochrome P450 3A4 (Homo sapiens) (UniProt P08684); assay: qHTS Assay for Activators of Cytochrome P450 3A4 (AID 885); further: nearly all actives have a fitted effect of over 65% in size
# Procedure, shortened: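 CYP3A4 activity: Luciferin-PPXE O-dealkylation, 25uM substrate, 200mM KPO4, RT throughout. Read-out is luciferase luminescence; higher values reflect activation.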
# [16] = biological target: Dual specificity protein kinase CLK4 (Homo sapiens) (UniProt Q9HAZ1); assay: qHTS Assay for Inhibitors of CDC-like Kinase 4 (ADP-Glo Assay) (AID 1771); further: nearly all actives have a fitted effect of over 70% in size
# Procedure, shortened: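 25 nM Clk4, 100 uM RS peptide, 1 uM ATP (final); 2 mM MgCl2, 0.5 mM EGTA, 2.5 mM DTT, 0.01% Triton X-100; 1 hr RT. ADP-Glo readout: ATP depletion 45 min, conversion/luciferase 30 min, luminescence.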
# [17] = biological target: Dual specificity protein kinase CLK4 (Homo sapiens) (UniProt Q9HAZ1); assay: qHTS Assay for Inhibitors of CDC-like Kinase 4 (ADP-FP Assay) (AID 1795); further: nearly all actives have a fitted effect of over 60% in size
# Procedure, shortened: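 Recombinant human Clk4 (6.25 nM) phosphorylated RS repeat peptide (100 uM) with 1 uM ATP in Tris pH 7.5/MgCl2/EGTA/DTT/Triton buffer for one hour. ADP was quantified by Transcreener competitive fluorescence polarization against an ADP calibration curve.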
# [18] = biological target: Ubiquitin carboxyl-terminal hydrolase 1 (Homo sapiens) (UniProt O94782); assay: Inhibitors of USP1/UAF1: Pilot qHTS (AID 504865); further: potency means the concentration at half of the fitted maximal effect; nearly all actives have a fitted effect of over 35% in size
# Procedure, shortened: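 USP1/UAF1 complex (1nM) preincubated with compound 15 min at room temperature, then Ub-Rho substrate (150nM final) added. Fluorescence read kinetically at 480/540 nm, 6 reads every 60 seconds. Buffer: 50mM HEPES pH 7.8, 0.5mM EDTA, 0.1 mg/ml BSA, 1mM TCEP, 0.01% Tween-20.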
# [19] = measured here: cell count channel max response
# [20] = measured here: lipid channel max response
# Chain of Rap guanine nucleotide exchange factor 4 (Homo sapiens) (Q8WZA2 whole entry, looked up): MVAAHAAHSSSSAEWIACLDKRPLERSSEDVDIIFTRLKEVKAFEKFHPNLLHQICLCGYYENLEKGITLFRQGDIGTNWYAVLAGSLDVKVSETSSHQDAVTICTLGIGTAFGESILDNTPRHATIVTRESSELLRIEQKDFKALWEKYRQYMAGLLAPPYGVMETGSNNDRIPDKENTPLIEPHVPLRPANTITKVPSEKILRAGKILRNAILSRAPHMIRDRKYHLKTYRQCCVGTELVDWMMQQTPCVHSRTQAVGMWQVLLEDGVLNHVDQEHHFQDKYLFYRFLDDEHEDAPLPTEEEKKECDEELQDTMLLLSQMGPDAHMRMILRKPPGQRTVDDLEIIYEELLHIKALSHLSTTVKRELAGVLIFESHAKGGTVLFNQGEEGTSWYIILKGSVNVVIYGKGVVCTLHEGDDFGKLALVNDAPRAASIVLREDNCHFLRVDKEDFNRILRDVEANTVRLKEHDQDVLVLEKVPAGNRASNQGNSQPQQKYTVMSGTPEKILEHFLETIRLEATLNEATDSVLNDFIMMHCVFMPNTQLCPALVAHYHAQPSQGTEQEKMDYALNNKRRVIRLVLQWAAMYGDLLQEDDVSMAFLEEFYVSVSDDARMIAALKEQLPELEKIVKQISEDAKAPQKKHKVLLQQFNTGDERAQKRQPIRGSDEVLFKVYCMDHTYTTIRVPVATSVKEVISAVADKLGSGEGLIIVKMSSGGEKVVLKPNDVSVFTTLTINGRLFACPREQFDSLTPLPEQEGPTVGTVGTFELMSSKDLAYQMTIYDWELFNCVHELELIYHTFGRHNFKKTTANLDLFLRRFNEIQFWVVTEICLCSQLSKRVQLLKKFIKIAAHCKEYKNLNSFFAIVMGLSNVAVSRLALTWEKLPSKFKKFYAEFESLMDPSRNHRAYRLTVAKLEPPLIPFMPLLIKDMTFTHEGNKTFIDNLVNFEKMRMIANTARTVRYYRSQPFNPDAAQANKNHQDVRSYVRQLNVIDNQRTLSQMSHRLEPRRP
# Chain of Glucocorticoid receptor (Homo sapiens) (P04150 whole entry, looked up, the tested form may be a part): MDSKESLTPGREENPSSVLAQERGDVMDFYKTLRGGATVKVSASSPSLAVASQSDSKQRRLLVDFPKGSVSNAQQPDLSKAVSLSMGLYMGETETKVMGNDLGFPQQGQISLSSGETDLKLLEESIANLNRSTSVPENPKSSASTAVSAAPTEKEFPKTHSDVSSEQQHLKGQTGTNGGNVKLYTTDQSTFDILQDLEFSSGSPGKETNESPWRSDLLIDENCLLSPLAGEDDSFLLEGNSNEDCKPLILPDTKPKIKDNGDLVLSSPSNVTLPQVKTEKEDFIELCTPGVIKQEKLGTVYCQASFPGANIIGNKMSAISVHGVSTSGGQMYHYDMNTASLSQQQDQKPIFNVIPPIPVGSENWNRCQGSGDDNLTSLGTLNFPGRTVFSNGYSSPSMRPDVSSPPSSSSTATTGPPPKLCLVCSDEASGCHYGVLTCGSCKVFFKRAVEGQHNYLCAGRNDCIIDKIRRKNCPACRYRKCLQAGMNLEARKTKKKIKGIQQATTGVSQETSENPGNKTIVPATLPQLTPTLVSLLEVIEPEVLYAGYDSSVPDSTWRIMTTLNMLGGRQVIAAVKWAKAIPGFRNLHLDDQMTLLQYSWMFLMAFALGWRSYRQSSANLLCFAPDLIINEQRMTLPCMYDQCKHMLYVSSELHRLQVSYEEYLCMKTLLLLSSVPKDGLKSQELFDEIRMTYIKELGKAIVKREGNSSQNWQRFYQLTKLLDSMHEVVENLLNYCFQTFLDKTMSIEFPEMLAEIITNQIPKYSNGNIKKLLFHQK
# Chain of Lysosomal acid glucosylceramidase (Homo sapiens) (P04062 whole entry, looked up): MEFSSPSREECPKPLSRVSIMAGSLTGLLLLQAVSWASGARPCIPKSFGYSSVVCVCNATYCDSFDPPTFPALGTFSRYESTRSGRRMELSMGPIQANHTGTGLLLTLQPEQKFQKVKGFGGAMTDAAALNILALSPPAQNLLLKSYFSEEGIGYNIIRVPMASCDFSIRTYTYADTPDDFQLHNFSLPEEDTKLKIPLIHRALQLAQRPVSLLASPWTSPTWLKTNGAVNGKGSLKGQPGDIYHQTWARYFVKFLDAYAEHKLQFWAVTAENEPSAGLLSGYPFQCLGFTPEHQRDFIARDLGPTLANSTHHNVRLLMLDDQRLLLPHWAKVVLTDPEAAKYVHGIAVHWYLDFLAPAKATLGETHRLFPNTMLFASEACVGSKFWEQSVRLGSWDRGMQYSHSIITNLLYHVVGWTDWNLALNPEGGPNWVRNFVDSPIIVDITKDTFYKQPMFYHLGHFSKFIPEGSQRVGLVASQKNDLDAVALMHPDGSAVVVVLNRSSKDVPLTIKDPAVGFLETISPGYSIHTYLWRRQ
# Chain of Dual specificity protein kinase CLK4 (Homo sapiens) (Q9HAZ1 whole entry, looked up): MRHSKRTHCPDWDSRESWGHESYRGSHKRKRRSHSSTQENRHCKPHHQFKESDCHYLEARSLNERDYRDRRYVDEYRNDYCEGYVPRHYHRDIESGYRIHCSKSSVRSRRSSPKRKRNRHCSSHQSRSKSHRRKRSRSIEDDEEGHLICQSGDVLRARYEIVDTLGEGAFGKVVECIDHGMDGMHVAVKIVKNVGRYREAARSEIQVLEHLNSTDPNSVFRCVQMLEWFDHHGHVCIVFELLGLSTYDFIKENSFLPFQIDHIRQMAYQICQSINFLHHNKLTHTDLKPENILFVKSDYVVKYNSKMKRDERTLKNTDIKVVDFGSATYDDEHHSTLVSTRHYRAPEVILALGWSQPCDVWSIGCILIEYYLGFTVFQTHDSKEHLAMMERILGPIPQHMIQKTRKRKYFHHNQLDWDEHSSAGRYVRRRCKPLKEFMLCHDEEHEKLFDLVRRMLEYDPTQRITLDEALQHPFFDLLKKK
# Chain of Rap guanine nucleotide exchange factor 3 (Homo sapiens) (O95398 whole entry, looked up): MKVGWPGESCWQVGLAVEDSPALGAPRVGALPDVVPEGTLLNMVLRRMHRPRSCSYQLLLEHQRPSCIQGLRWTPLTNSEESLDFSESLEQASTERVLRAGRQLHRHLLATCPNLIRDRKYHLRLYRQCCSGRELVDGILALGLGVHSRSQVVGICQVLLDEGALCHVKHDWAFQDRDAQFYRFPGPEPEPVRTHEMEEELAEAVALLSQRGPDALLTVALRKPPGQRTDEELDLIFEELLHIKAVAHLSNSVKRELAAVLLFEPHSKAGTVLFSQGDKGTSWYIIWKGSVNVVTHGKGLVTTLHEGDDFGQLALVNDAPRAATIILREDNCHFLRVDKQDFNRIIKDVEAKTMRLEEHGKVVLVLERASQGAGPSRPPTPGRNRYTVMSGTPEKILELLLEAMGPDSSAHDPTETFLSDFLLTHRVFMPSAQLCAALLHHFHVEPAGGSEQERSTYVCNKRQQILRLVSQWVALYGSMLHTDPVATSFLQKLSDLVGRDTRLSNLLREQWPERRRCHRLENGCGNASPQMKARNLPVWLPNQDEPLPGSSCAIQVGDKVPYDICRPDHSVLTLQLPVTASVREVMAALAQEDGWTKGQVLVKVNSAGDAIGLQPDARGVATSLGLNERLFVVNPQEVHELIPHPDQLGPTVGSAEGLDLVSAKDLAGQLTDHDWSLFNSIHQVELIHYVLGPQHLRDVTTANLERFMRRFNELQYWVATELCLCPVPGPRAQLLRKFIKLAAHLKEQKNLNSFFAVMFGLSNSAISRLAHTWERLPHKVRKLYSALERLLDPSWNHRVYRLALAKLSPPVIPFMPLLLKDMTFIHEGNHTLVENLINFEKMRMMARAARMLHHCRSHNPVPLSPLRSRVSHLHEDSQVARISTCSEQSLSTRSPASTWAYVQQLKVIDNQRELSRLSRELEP
# Chain of Cytochrome P450 1A2 (Homo sapiens) (P05177 whole entry, looked up): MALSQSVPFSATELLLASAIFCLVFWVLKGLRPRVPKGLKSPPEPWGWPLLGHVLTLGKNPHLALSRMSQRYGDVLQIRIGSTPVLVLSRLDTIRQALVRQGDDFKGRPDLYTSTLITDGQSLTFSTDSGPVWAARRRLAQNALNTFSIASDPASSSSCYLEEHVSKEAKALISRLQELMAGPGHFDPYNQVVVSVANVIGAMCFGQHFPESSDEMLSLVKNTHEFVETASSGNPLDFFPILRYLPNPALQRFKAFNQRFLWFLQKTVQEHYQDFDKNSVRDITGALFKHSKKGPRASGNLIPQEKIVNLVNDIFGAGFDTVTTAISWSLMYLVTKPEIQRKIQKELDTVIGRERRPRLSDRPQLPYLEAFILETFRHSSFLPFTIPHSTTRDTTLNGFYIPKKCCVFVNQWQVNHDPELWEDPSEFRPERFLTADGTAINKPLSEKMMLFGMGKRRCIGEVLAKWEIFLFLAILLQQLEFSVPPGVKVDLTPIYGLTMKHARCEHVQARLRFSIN
# Chain of Ubiquitin carboxyl-terminal hydrolase 1 (Homo sapiens) (O94782 whole entry, looked up): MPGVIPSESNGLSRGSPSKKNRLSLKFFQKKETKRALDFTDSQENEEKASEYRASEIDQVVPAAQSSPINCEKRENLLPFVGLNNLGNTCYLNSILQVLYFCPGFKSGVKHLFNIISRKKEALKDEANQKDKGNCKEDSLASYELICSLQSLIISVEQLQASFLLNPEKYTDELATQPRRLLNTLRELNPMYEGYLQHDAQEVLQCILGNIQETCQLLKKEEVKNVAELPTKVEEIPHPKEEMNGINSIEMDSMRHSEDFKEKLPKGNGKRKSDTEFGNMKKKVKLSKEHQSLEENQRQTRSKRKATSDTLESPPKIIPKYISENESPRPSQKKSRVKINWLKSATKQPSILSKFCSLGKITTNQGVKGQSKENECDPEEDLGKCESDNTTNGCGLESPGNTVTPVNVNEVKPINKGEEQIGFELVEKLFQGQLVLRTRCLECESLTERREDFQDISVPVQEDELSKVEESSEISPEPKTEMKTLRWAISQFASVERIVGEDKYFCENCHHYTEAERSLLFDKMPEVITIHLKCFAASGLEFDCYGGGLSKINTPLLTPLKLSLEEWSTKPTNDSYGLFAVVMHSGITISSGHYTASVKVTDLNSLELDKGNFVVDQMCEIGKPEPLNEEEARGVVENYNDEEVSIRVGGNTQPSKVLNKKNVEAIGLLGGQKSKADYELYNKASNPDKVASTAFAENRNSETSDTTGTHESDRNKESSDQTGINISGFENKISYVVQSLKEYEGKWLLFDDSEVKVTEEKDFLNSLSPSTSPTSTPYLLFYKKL
smiles,measurement,setting,value
CC1=CC(=O)C2=C(C)C[C@H](OC(=O)Cc3ccccc3)C3[C@H](OC(=O)[C@H]3C)C12 (stereo partly specified),Potency,[1],inactive
COCC(=O)N1CCC2(CC1)CCN(C(=O)Nc1cccc(C#N)c1)CC2,Potency,[2],> 11.4 µM (inactive)
same,"activity change, negative = inhibition",[3],-4.8% (inactive)
same,Potency,[4],inactive
same,"activity change, negative = inhibition",[5],-11.9% (inactive)
same,"activity, negative = inhibition",[6],-4.23% (inactive)
same,Potency,[7],> 46 µM (inactive)
same,outcome,[8],inactive
same,Potency,[9],inactive
same,"activity change, negative = inhibition",[10],1.13% (inactive)
same,max response,[10]; [19],4.68%
same,max response,[10]; [20],4.41%
same,Potency,[1],inactive
same,outcome,[11],inactive
same,outcome,[12],inactive
same,Potency,[13],inactive
C/C=C(\C)C(=O)O[C@H]1C[C@@]2(C)CCC(C(C)C)C2(O)CC[C@@]1(C)O (stereo partly specified),Potency,[1],inactive
C=C1C[C@]23CC[C@H]4C(CO)(CO)C[C@@H](O)C[C@@]4(C)[C@@H]2CC[C@H]1C3,Potency,[1],inactive
CC1CCC(C(C)[C@H]2CCC3C4CC(=O)C5C[C@@H](O)CC[C@]5(C)C4CC[C@@]32C)=NC1 (stereo partly specified),Potency,[1],inactive
CC(=O)O[C@@H]1CC2C(C)(C)C(=O)C=C[C@]2(C)C2CC[C@]3(C)C(=CC[C@H]3C3CO[C@@H](C(C)(C)O)[C@H](O)C3)[C@@]21C (stereo partly specified),Potency,[1],inactive
COc1cc2oc(=O)c3c4c(cc5ccc(c1CCN(C)C)c2c53)OCO4,Potency,[1],inactive
COc1cc(CCNC(C)=O)c(C(=O)/C=C/c2cccc(OC)c2OC)cc1OC,Potency,[1],inactive
COc1ccccc1CNc1nc(-c2c(C)noc2C)nc2ccccc12,Potency,[2],> 11.4 µM (inactive)
same,"activity change, negative = inhibition",[3],2.62% (inactive)
same,Potency,[4],0.631 µM (active)
same,"activity, negative = inhibition",[6],-26.3% (inactive)
same,Potency,[14],> 46 µM (inactive)
same,Potency,[7],> 46 µM (inactive)
same,outcome,[8],inactive
same,Potency,[15],inactive
same,"activity change, negative = inhibition",[10],7.14% (inactive)
same,max response,[10]; [19],14%
same,max response,[10]; [20],19.1%
same,Potency,[16],inactive
same,Potency,[17],inactive
same,Potency,[18],28.2 µM (active)
same,Potency,[1],inactive
same,outcome,[11],inactive
same,outcome,[12],inactive
same,Potency,[13],39.3 µM (active)
COc1cc2c(cc1OC)-c1cc3cc(OC)c(OC)cc3c(=O)n1CC2,Potency,[1],inactive

# Source: PubChem BioAssay (NCATS)
